Results on 6 compounds are retold here after PubChem BioAssay.

Test [1] has as its system Plasmodium falciparum Sir2 (PF13_0152, Sir2A). Kind of test: pfSir2 binders on small-molecule microarrays, primary screen, biochemical, small-molecule microarray, 635 nm fluorescence (AID 1098).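 Also: score merges spot fluorescence intensity with its signal-to-noise ratio.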 As to conditions: small-molecule microarray binding, fluorescence 635 nm; higher = more signal.
The nature of test [2]: small-molecule microarray binders of probe aDKK1, primary screen, biochemical, biotinylated probe, 635/667 nm fluorescence (AID 1099).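 Also: score merges 667nm spot fluorescence with signal to noise across triplicate slides.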 The following applies: higher = more signal.
Test [3] can be described thus: small-molecule microarray binders of probe aCHRDL2, primary screen, biochemical, biotinylated probe, 635/667 nm fluorescence (AID 1100). As to conditions: higher = more signal.
Test [4] can be described thus: splicing luciferase reporter signal modulators, primary screen, spliceosome inhibition project, cell-based, HEK293, splice +/- reporter (AID 1101).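 Also: HEK293 cells carrying a splicing-competent luciferase reporter gene; test concentration not given here.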 As to conditions: luminescence, 24 h, higher = more signal, called active from +8 up or from −8 down. A general note: In a reporter assay the amount or activity of a reporter protein is the signal.
Test [5] deals with Fibroblast growth factor 10 (Homo sapiens) (UniProt O15520). Nature of the test: FGF10 binders on small-molecule microarrays, primary screen, biochemical, small-molecule microarray, 635 nm fluorescence (AID 1102). As to conditions: FGF10 binding, fluorescence 635 nm, higher = more signal.
Test [6] relates to glycogen synthase kinase-3 (GSK3A per assay name; protocol says GSK3B). Nature of the test: GSK3 binders on small-molecule microarrays, primary screen, biochemical, small-molecule microarray, 635 nm fluorescence, GSK3A (AID 1103). Also: the record names both GSK3A and GSK3B. The following applies: small-molecule microarray binding, fluorescence 635 nm; higher = more signal.
Test [7] has as its target Epidermal growth factor receptor (Homo sapiens) (UniProt P00533). Nature of the test: EGFR binders on small-molecule microarrays, primary screen, biochemical, small-molecule microarray, 635 nm fluorescence (AID 1104).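 Also: score merges 667 nm emission intensity with spot signal to noise over triplicate slides.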 The following applies: EGFR binding, higher = more signal.
The target in test [8] is Follistatin-related protein 3 (Homo sapiens) (UniProt O95633). Nature of the test: FSTL3 binders on small-molecule microarrays, primary screen, biochemical, small-molecule microarray, 635 nm fluorescence (AID 1105).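 Also: score merges emission near 667 nm and signal to noise per printed spot across three slides.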 The following applies: FSTL3 binding, higher = more signal.
Test [9] addresses Dickkopf-related protein 1 (Homo sapiens) (UniProt O94907). Nature of the test: DKK1 binders on small-molecule microarrays, primary screen, biochemical, small-molecule microarray, 635 nm fluorescence scan (AID 1106).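 Also: score merges emission near 667 nm with signal to noise over three replicate slides.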 As to conditions: DKK1 binding, higher = more signal.
Test [10] relates to Inhibin beta A chain (activin A). Nature of the test: INHBA (activin A) binders on microarrays, primary screen, biochemical, small-molecule microarray, 635 nm fluorescence scan (AID 1107).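 Also: mouse activin A protein probed at 4.33 µg/mL on printed slides; score merges bound-protein fluorescence near 667 nm with spot signal-to-noise.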 The following applies: small-molecule microarray binding, higher = more signal.
The test system of test [11] is Human papillomavirus type 1a protein E7 (residues 44-93). Nature of the test: HPV1a E7 fragment binders on microarrays, primary screen, biochemical, small-molecule microarray, residues 44-93, 635 nm fluorescence (AID 1108).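 Also: E7 fragment applied at 1 µg/mL in TBST for 1 h at 4 C; score combines spot fluorescence with its signal to noise ratio.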 The following applies: small-molecule microarray binding, fluorescence 635 nm; higher = more signal.
Test [12] can be described thus: modulators of HCV replicon luciferase signal, primary screen, HCV replication inhibitor project, Huh7 cells, luciferase reporter (AID 1109).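 Also: huh7 hepatoma cells harbouring a luciferase neomycin HCV replicon reporter; luciferase luminescence as measure of HCV replicon replication; test concentration not given here.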 As to conditions: 48 h, higher = more signal. A general note: In antiviral work, replicon cells carry a viral genome segment that copies itself.
Test [13] concerns the target Left-right determination factor 2 (Homo sapiens) (UniProt O00292). Kind of test: LEFTY2 binders on small-molecule microarrays, primary screen, biochemical, small-molecule microarray, 635 nm fluorescence scan (AID 1110). As to conditions: LEFTY2 binding, higher = more signal.
Test [14] addresses Calmodulin-1 (Homo sapiens) (UniProt P0DP23). Nature of the test: CALM1 binders on microarrays, EGTA buffer, profiling panel, biochemical, small-molecule microarray, Cy5-labelled CALM1 (AID 1111).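 Also: labelled calmodulin applied in Tris saline Tween buffer holding calcium plus EGTA and DTT.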 The following applies: Cy5-CALM1 binding fluorescence, higher = more signal.
The target is the same in test [15]. Nature of the test: calcium-bound CALM1 binders on microarrays, profiling panel, artefact control for SMM control-protein annotation, biochemical, small-molecule microarray, Cy5-labelled CALM1, plus calcium (AID 1112).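 Also: score merges spot fluorescence with signal to noise from triplicate slides.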 As to conditions: Cy5-CALM1 binding fluorescence, higher = more signal.
Test [16] is described as follows: small-molecule microarray binders of probe aWnt5a, primary screen, biochemical, biotinylated probe, 635/667 nm fluorescence (AID 1113).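 Also: score merges 667 nm fluorescence intensity with signal-to-noise per printed feature.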 The following applies: higher = more signal.
Test [17] is described as follows: small-molecule microarray binders of probe aShh, primary screen, biochemical, biotinylated probe, 635/667 nm fluorescence (AID 1114).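 Also: probe is biotin-labelled aShh protein from a stem cell growth factor screen; measures binding of labelled protein to compounds printed on the slide; score merges feature fluorescence at 667 nm with signal-to-noise.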 As to conditions: higher = more signal.
A short description of test [18]: small-molecule microarray binders of probe aNog, primary screen, biochemical, biotinylated probe, 635/667 nm fluorescence (AID 1115).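 Also: probe is biotinylated aNog protein used at 0.15 µg/mL for 1 h at 4 C; z-score combines 667 nm fluorescence of each spot with its signal to noise.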 As to conditions: higher = more signal.
The target of test [19] is Torsin-1A-interacting protein 1 (Homo sapiens) (UniProt Q5JTV8). Nature of the test: LAP1 binders from COS7 cell lysate, primary screen, small-molecule microarray, 635/667 nm fluorescence (AID 1116). The following applies: COS7-hLAP1 lysate binding, 635 nm fluorescence, higher = more signal.
Test [20] has as its target Alpha-bungarotoxin (Bungarus multicinctus) (UniProt P60615). Kind of test: alpha-bungarotoxin binders on microarray, profiling panel, artefact control for SMM control protein annotation, biochemical, small-molecule microarray, Alexa647 label, 635/667 nm fluorescence (AID 1117). As to conditions: alpha-BTX-A647 binding fluorescence, higher = more signal.

Molecules are shown by their SMILES. Calls of active or inactive are those of the source.

Torsin-1A-interacting protein 1 (Homo sapiens), sequence (Q5JTV8 whole entry, looked up): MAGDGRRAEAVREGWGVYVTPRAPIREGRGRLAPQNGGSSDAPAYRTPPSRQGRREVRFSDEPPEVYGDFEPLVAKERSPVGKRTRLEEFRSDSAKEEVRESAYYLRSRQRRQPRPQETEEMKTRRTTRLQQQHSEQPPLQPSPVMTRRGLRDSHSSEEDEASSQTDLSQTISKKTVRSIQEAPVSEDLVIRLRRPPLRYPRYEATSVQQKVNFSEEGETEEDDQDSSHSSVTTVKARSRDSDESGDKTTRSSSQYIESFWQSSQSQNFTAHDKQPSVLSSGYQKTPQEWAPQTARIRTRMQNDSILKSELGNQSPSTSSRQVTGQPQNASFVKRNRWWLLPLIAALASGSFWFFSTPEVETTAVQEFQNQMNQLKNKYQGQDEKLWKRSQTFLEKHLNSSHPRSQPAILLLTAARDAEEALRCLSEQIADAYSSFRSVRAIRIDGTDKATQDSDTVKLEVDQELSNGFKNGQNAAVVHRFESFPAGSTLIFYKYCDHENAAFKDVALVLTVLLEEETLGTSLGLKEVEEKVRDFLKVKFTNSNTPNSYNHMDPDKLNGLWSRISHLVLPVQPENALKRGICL
Epidermal growth factor receptor (Homo sapiens), sequence (P00533 whole entry, looked up): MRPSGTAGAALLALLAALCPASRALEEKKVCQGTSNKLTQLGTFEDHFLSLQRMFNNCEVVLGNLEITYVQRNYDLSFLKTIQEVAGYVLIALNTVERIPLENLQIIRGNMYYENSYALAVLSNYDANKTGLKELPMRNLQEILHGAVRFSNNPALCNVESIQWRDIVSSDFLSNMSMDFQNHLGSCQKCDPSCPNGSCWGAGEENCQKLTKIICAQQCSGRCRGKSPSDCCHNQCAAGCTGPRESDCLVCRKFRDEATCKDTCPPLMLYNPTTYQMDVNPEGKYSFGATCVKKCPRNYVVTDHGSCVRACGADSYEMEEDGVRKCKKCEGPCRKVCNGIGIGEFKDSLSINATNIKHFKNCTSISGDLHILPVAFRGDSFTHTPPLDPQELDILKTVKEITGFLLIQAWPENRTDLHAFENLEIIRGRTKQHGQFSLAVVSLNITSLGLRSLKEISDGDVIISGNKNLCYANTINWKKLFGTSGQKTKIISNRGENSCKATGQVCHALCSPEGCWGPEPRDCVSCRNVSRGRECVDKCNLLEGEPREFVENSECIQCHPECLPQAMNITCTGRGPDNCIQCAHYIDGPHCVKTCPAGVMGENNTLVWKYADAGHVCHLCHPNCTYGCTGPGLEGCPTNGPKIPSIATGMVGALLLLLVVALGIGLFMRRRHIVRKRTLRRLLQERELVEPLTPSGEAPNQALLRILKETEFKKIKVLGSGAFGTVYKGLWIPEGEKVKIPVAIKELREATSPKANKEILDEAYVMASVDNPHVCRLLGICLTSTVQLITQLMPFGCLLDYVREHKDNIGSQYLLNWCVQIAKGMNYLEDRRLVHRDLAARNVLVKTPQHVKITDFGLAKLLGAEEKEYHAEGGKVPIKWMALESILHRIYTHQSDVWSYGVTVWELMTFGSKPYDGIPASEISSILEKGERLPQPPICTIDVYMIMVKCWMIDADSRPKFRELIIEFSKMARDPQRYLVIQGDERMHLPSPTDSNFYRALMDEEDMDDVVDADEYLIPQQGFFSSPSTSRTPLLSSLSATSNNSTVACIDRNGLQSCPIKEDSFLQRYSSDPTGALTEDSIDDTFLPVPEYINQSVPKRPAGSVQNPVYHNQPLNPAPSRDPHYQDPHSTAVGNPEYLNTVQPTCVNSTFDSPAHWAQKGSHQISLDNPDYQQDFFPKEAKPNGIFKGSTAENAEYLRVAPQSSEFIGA
Follistatin-related protein 3 (Homo sapiens), sequence (O95633 whole entry, looked up): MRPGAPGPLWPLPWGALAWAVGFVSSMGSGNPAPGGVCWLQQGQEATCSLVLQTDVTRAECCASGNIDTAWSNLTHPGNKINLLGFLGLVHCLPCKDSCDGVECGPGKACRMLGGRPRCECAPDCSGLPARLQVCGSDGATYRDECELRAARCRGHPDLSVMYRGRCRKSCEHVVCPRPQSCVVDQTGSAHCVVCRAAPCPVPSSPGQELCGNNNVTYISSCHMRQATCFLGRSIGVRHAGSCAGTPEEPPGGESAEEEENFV
Fibroblast growth factor 10 (Homo sapiens), sequence (O15520 whole entry, looked up): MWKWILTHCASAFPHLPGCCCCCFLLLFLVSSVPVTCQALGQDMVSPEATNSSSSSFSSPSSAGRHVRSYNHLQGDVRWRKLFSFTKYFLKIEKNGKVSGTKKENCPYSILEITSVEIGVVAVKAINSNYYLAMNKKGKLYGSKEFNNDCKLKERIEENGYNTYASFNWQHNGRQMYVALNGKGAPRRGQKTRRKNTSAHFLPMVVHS
Alpha-bungarotoxin (Bungarus multicinctus), sequence (P60615 whole entry, looked up): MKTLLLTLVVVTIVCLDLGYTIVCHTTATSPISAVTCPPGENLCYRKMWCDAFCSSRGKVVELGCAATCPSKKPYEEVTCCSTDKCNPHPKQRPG
Dickkopf-related protein 1 (Homo sapiens), sequence (O94907 whole entry, looked up): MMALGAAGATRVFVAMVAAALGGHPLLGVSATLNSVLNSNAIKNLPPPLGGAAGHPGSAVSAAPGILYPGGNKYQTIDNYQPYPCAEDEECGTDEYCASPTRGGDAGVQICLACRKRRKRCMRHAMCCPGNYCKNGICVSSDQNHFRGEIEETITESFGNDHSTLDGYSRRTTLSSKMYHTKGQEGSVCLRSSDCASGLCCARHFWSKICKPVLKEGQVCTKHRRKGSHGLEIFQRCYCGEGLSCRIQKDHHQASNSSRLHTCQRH
Left-right determination factor 2 (Homo sapiens), sequence (O00292 whole entry, looked up): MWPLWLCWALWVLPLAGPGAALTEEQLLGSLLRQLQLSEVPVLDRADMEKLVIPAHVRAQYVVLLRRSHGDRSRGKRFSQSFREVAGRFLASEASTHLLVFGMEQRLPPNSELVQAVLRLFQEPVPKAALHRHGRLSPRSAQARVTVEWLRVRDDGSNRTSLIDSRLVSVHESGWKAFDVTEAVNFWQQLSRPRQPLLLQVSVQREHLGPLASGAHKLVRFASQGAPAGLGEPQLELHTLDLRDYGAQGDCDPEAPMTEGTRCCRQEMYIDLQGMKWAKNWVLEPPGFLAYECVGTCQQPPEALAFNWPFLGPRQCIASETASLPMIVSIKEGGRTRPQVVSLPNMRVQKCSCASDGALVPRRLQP

Take `CC[C@@H]1C=C(C(=O)O)[C@H](c2ccc(C)cc2)N1S(=O)(=O)c1ccc(C)cc1`: the composite z-score is 0.66 in test [1]; 0.0882 in [2]; 0.335 in test [3]; 0.227 in test [5]; 0.745 in [6]; -0.0708 in test [7]. The composite z-score was 0.534 in test [8]; -0.357 in [9]; 0.236 in test [10]; 0.878 in test [11]; -0.925 in test [13]; 0.846 in test [14]. For the same compound, the composite z-score in test [15] is 0.515; in [16], -0.096; in [17], 0.0048; in test [18] it was -0.126; in test [19], 0.24; in [20], 0.671. The values for the z-score in test [4] and in test [12] were 0.243 (inactive) and -0.315, respectively.
For `COC(=O)[C@]1(CCC(=O)OC(C)(C)C)N=C(c2ccc(OCCCO)cc2)O[C@@H]1c1ccccc1`, the composite z-score is 1.37 in [1]; 0.46 in test [2]; 0.779 in [3]; -0.361 in [5]; -0.495 in test [6]; -0.754 in test [7]. The composite z-score is -0.577 in [8]; -0.563 in [9]; -0.0102 in test [10]; 0.529 in [11]; -1.45 in test [13]; -0.221 in test [14]. Moreover, the composite z-score in [15] was 0.271; in test [16], -0.0405; in test [17], 0.04; in [18], 1.24; in test [19] it was 1.79; in [20] it was 1.29. The z-score was -0.783 (inactive) in test [4] and -2.73 in test [12].
With `CCCCN1CC=CC23O[C@@H]4/C=C\CCCOC(=O)C4[C@H]2C(=O)N(CCCO)[C@@H]3C1=O` (stereo not given in full), the composite z-score in test [1] is 0.992; in [2], -0.222; in [3] it was 0.421; in test [5] it was -1.11; in [6], -0.224; in test [7] it was -0.992. For the same compound, the composite z-score in test [8] is -0.946; in [9], -0.984; in test [10] it was -0.27; in test [11] it was 0.498; in test [13], -1.08; in [14], -0.692. Also, the composite z-score in [15] was -0.298; in test [16] it was -0.124; in test [17] it was -0.0211; in test [18] it was 0.13; in [19] it was 2.1; in [20], -0.803. In addition, the figures for the z-score in [4] and in [12] were 0.187 (inactive) and -0.381, respectively.
As to `COC(=O)[C@@]1(Cc2ccc(OC)cc2)[C@H]2c3cc(C(=O)N4CCCC4)n(CCCNc4ncc(C(F)(F)F)cc4Cl)c3C[C@H]2CN1C(=O)c1ccccc1`, the composite z-score in test [1] was determined as 0.596; in test [2], 1.63; in test [3], 0.941; in test [5] it was 0.595; in [6] it was 0.673; in test [7] it was 0.659. Besides, the composite z-score in test [8] was 0.95; in test [9], 0.244; in test [10], 1.11; in test [11] it was 0.958; in [13], 0.0792; in test [14] it was 1.33. Besides, the composite z-score in test [15] was 0.74; in [16], 0.901; in test [17], 0.76; in test [18], -0.447; in [19] it was -0.0323; in [20], 0.884. The z-score in [4] is -2.98 (inactive); in [12], -2.32.
For `COc1ccc(NN2C(C(O)c3ccc(N(C)C)cc3)C=CC3C(=O)N(C4CCCCC4)C(=O)C32)cc1` (stereo not given), the composite z-score in [1] amounted to 1.01; in test [2], 1.15; in test [3] it was 0.649; in [5] it was 0.635; in test [6], 1.3; in test [7], 0.322. Further, the composite z-score in test [8] is 0.659; in test [9] it was -0.28; in test [10] it was 0.814; in [11], 1.42; in test [13] it was -0.146; in test [14], 1.21. Also, the composite z-score in test [15] is 0.651; in test [16] it was 0.351; in test [17], -0.0248; in test [18], 0.42; in test [19], 1.22; in test [20], 1.72. In addition, the figures for the z-score in test [4] and in [12] were -0.438 (inactive) and -0.581, respectively.
For `C#CCN(C/C=C/c1ccccc1)[C@H](CO)c1ccccc1`, the composite z-score is -0.222 in test [1]; -0.583 in test [2]; -0.506 in test [3]; 0.0797 in test [5]; 0.0831 in test [6]; -0.0239 in test [7]. Further, the composite z-score is 0.598 in [8]; 0.358 in test [9]; -0.283 in [10]; -0.414 in test [11]; 0.171 in test [13]; -0.653 in [14]. Besides, the composite z-score is -0.472 in [15]; -0.0919 in [16]; -0.262 in test [17]; -0.326 in test [18]; -0.0349 in test [19]; -0.0338 in [20]. For the same compound, the z-score in test [4] was 0.985 (inactive); in [12] it was -1.74.
